DAX1 inh-1: inhibitors of human orphan nuclear receptor DAX1 (NR0B1); inhibition, % at 6.75 µM; HEK293 Gal4-DAX1 luciferase reporter, luminescence; 0.99% of 340,000 active; AID 504766;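 active means inhibition above the mean over all tested compounds plus 3 SD, cut at about 4.2% in these data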;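 further: 0% = DAX1-transfected cells with DMSO and 100% = empty-vector control cells with DMSO; inhibition shows as a rise in luminescence from relieved DAX1 repression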
Target sequence (P51843 207-470 limits assumed): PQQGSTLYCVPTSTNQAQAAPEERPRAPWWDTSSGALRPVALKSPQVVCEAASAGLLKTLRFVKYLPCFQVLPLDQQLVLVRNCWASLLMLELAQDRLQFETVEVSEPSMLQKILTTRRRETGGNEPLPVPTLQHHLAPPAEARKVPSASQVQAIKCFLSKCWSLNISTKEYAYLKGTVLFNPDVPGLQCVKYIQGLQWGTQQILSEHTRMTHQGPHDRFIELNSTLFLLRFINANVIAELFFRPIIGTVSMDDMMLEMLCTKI
hgDAF-12 ag: activates the H. glycines DAF-12 receptor ligand-binding domain; HEK293 GAL4-hgDAF12 UAS-luciferase reporter, agonist luminescence; normalized to butyrate control; activation, % at 6.8 µM; 1.8% of 370,000 active;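 active means activation above a cutoff set at the mean of all screened compounds plus 3 SD, cut at about 10% in these data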;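 further: 0% = DMSO wells and 100% = sodium butyrate wells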
ssDAF-12 act: activators of S. stercoralis DAF-12 nuclear receptor | HEK293 ssDAF-12/GRIP1 lit1-tk-luc reporter, luminescence; % of 3 µM dafachronic acid response | 1% of 370,000 active | AID 652126 | activation, % at 6.8 µM;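 active means activation above the mean over all tested compounds plus 3 SD, cut at about 0.9% in these data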;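 further: 0% = DMSO-only wells and 100% = 3 µM delta7-dafachronic acid wells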
Wee1 stabilizer: blocks degradation of human Wee1 kinase; P30291; HeLa Luc-Wee1K328M stability, luciferase luminescence; 100% = proteasome inhibitor MG132 effect; reporter increase, % at 5 µM; 1.2% of 220,000 active; AID 1321;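 active means activation above the mean of all tested compounds plus 3 SD, set per screening run, cut at about 8.8% in these data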;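 further: cells exposed to compound for 20 h before luminescence read; 0% = DMSO alone and 100% = MG132 at 30 µM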
DAX1 inh-2: DAX1 (NR0B1) inhibition, primary screen; HEK293T StAR-luciferase reporter, SF-1/DAX-1 repression relief; inhibition, % at 6.8 µM; 1.1% of 370,000 active; AID 652010;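 active means inhibition above the mean over all tested compounds plus 3 SD, cut at about 3.6% in these data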;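 further: 0% = DAX-1 cells with DMSO and 100% = cells lacking DAX-1 with DMSO; higher inhibition means more luminescence from relief of DAX-1 repression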
hcDAF-12 act: activates DAF-12 receptor from parasite H. contortus. HEK293 hcDAF-12 lit1-tk-luc reporter, luminescence; 0% DMSO, 100% Δ7-dafachronic acid. activation, % at 6.8 µM. 1.4% of 370,000 active;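 active means activation above the mean of all tested compounds plus 3 SD, cut at about 5.5% in these data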;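 further: 100% = response to 3 µM Δ7-dafachronic acid high control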
Starred values were filed as active, the others as inactive; . = not tested or not shown. Compounds with a hit are over-represented: about 4.6% of the library has one in this group of screens.

SMILES | DAX1 inh-1 | hgDAF-12 ag | ssDAF-12 act | Wee1 stabilizer | DAX1 inh-2 | hcDAF-12 act
Cc1ccc(C(=O)NCC(=O)OCC(=O)NC(C)C2CC3CCC2C3)cc1 (centres undefined) | -1 | -3 | -1 | . | 2 | 1
CCc1ccc(S(=O)(=O)NCCc2cn3cccc(C)c3n2)s1 | -1 | 4 | 2.2* | 2 | 1 | 5
CC(C)(C)c1ccc(OCCCC(=O)N2CCOCC2)cc1 | -1 | -1 | -1 | 3 | 0 | -1
Cc1ccc(-c2nc3ccccc3s2)cc1S(=O)(=O)N1CCOCC1 | 0 | 2 | 0 | 0 | 1 | 4
CCOCCn1c(C)c(C(=O)OCC)c2cc(O)c3ccccc3c21 | -1 | -3 | -1 | . | -1 | -1
Cc1cccc(NC(=O)c2cc3ccccc3oc2=O)c1 | 4.3* | 11* | 0 | . | 1 | 4
Cc1cccc(Cn2cc(COC(=O)N3CCCC3)nn2)c1 | . | -2 | -2 | . | 0 | -1
Oc1ccc2ccccc2c1C=NNc1ccccn1 | 0 | 2 | 2.0* | . | -4 | 6.0*
COc1ccc(-c2noc(-c3ccccc3Cl)n2)cc1OC | 5.1* | 7 | -1 | 5 | 3 | 2
O=C(O)c1cccnc1Sc1ccccc1 | 1 | -1 | -1 | 0 | 0 | -2
CC(=O)Nc1ccc(-c2cn3ccsc3n2)cc1 | 0 | 12* | 0 | 3 | 1 | 2
CCCC(=O)Nc1ccc2nn(-c3ccc(OC)cc3)nc2c1 | 1 | 7 | -1 | . | 1 | -1
CCCCCN1CCCCC(NC(=O)C(C)(C)C)C1=O (centres undefined) | . | -2 | -2 | . | -1 | -2
O=C(NCCCN1CCCC1=O)c1cc(-c2ccc3c(c2)OCO3)nc2ccccc12 | 0 | -3 | 1.0* | 2 | 0 | 2
Cc1ccc(S(=O)(=O)N2CCCCC2)cc1NC(=O)COC(=O)Cc1c(F)cccc1Cl | -2 | -1 | -2 | -3 | 0 | 6.1*
Cc1ccc(CSCC(=O)NCc2ccc(F)cc2)cc1 | 0 | -3 | -2 | 0 | 0 | -1
COC(=O)c1c(-c2ccccc2)csc1NC(=O)c1ccco1 | 0 | 11* | -1 | 5 | 3 | 0
O=C(O)c1ccc(-n2nnnc2Oc2ccccc2C(=O)N2CCOCC2)cc1 | 4.9* | 0 | -1 | 4 | -1 | -1
COC(=O)c1ccc(/C=C/c2ccc3cccc(OC(C)=O)c3n2)cc1 | 1 | 12* | 0 | -2 | 3 | 2
CC(=O)Nc1cc2c3ccccc3ccc2c2ccccc12 | 1 | 3 | -1 | . | -1 | 0
CCCCc1cc(=O)oc2cc(C)cc(OCC(=O)N3C[C@H]4C[C@@H](C3)c3cccc(=O)n3C4)c12 | 7.0* | 1 | -1 | . | 1 | -1
Cc1cc(F)ccc1-c1cc(C(=O)NC2CCCCC2)[nH]n1 | . | 7 | 0 | . | 2 | 0
C=CCSc1n[nH]c(-c2ccc(OCCCC)cc2)n1 | 2 | 6 | 0.9* | 1 | 2 | 1
COC(=O)C(Cc1ccccc1)NC(=O)c1cccc(S(=O)(=O)N(C)C)c1 (centres undefined) | 4.4* | 0 | -1 | 2 | 0 | -1
Cc1ccc(C(CC(=O)N2CCCCC2)c2ccccc2)c(O)c1C (centres undefined) | 1 | 0 | 1.6* | . | 0 | 1
SMILES | DAX1 inh-1 | hgDAF-12 ag | ssDAF-12 act | Wee1 stabilizer | DAX1 inh-2 | hcDAF-12 act
Cc1cc(C(=O)CSc2nnc(CCC(N)=O)n2C)c(C)n1C1CC1 | 1 | 2 | 0 | . | 0 | 0
CC1=Nc2cccc([N+](=O)[O-])c2NC(=O)C1 | 3 | -5 | -1 | 15* | 0 | 0
COc1ccc(S(=O)(=O)N2CCOCC2)cc1C(=O)N(C)Cc1ccco1 | 1 | 1 | -1 | . | 0 | 3
Cc1nnc(NC(=O)C2CCN(S(=O)(=O)c3ccc(F)c(F)c3)CC2)o1 | 0 | -1 | -1 | . | -1 | 0
N#CCSc1ccccc1NC(=O)CN1C(=O)C2CC=CCC2C1=O (centres undefined) | 1 | 5 | 2.3* | . | -5 | 4
COc1ccc(CCNC(=O)c2cc(=O)[nH]c3ccccc23)cc1 | 1 | 0 | -1 | . | 0 | 0
O=C(CCN=C1NS(=O)(=O)c2ccccc21)OCc1nnc(-c2ccc([N+](=O)[O-])cc2)o1 | -1 | 5 | -1 | . | -1 | 0
O=C(/C=C1\OCc2ccccc21)OCc1ccccc1 | . | 12* | 0 | . | 2 | 5
O=c1n(Cc2ccccc2Cl)nc2n1-c1ccccc1SC2 | 4.9* | 8 | -2 | 0 | 1 | -1
CCc1cc2c(=O)c(-c3nc4ccccc4[nH]3)coc2c(CN2CCCCC2C)c1O (centres undefined) | 4.6* | 0 | -2 | 1 | -1 | -1
CC1(c2nnnn2-c2ccc3ccccc3c2)CSCC(=O)N1C1CC1 (centres undefined) | . | 3 | -1 | . | 0 | -2
CC(C)C[C@H](NC(=O)N1CC(=O)Nc2ccccc21)C(=O)N[C@H](Cc1c[nH]c2ccccc12)C(=O)O | 3 | 1 | 0 | . | 1 | 4
CCOC(=O)c1c(C)[nH]c(C(C)=NNC(=O)c2cccs2)c1C | 1 | 12* | -1 | . | 4.0* | 1
CC(C)CCNC(=O)C1COC(O)(C(Cc2ccccc2)NC(=O)[C@@H](NC(=O)OCc2ccccc2)C(C)C)CN1 (some centres undefined) | . | -2 | 0 | . | . | 0
O=C1NC(=S)N/C1=C/c1cccnc1 | 3 | 12* | -2 | 2 | 0 | -2
O=C(COc1ccc2c(c1)OCO2)Nc1ccccc1F | 4 | 13* | 0 | -1 | 3 | 4
CCCC(=O)Nc1ccc(NC(=O)c2ccccc2F)cn1 | 1 | 3 | 1 | . | 0 | -1
Cc1ccc(C(=O)Nc2nc(-c3cccnc3)cs2)o1 | 0 | 2 | -1 | -3 | 1 | 1
CSc1ncccc1C(=O)N1CCC(C)(C(=O)O)C1 (centres undefined) | . | -1 | -1 | . | 1 | 2
O=C1OCC2=C1C(c1ccccc1)CC(=O)N2c1ccc(F)cc1 (centres undefined) | 0 | 12* | -1 | 4 | 1 | -1
CCOc1ccc2oc(C(=O)Nc3ccc4c(c3)OCO4)c(C)c2c1 | 0 | 11* | 0 | . | 1 | 3
Cc1nc2cc(NC(=O)Nc3ccc(N4CCOCC4)cc3)ccc2n1C | -1 | -2 | -2 | 10* | -1 | 2
